Source: PubChem BioAssay (several laboratories)
PrPC surface inh: inhibitors of human cell surface prion protein PrPC, primary screen, cell-based, TR-FRET; TR-FRET read-out; inhibition, % at 13.8 µM; actives 0.43% (n = 370,000); in the data active = inhibition above about 24%; note: 0% = median of the test wells and 100% = reference compound wells
PrP 5UTR inh: inhibition of PrP 5' UTR reporter expression; cell-based PrP 5' UTR mRNA reporter, plate reader; inhibition, % (concentration not given with the values); actives 0.35% (n = 340,000); in the data active = inhibition above about 52%; note: 0 = median of the neutral control wells
SSB-PriA inh: inhibitors of Klebsiella pneumoniae PriA binding to SSB C-terminal tail, primary screen, biochemical, AlphaScreen | PriA–SSB C-terminal tail interaction (Klebsiella pneumoniae) | AlphaScreen SSBct-PriA binding, biotinylated peptide | inhibition, % at 33 µM | actives 0.6% (n = 430,000) | AID 1272365, 2023; in the data active = inhibition mostly above about 37%, no sharp cut-off; inactive = mostly below about 20%;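 note: plate controls were negative control peptide for no effect and reference peptide for full effect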
FadD28 binding: inhibitors of FadD28 bisubstrate probe binding, primary screen, biochemical, fluorescence polarization, single point. Mycobacterium tuberculosis FadD28 fatty-acid-AMP ligase. inhibition, % at 12.5 µM. actives 0.22% (n = 360,000). AID 588549, 2011; in the data active = inhibition above about 8.5%, passing the limit was not always enough
Vc quorum ag-1: inducers of Vibrio cholerae quorum light production without autoinducers, primary screen, BH1578 luxS cqsA deficient, single point. actives 0.16% (n = 350,000). V. cholerae BH1578 lux reporter, luminescence, 6 h. activation, % at 18.7 µM; in the data active = activation mostly above about 9.7%, no sharp cut-off
PrP UTR cherry: prion 5' UTR mRNA inhibition, cherry-pick retest | shares compounds with PrP 5UTR inh | cell-based prion protein 5' UTR reporter, plate reader | inhibition, % at 2.5 µM | actives 48% (n = 1,100) | AID 504592, 2011; in the data active = inhibition above about 54%
Vc quorum ag-2: V. cholerae lux activation without autoinducers – BH1578 luxS cqsA deficient, cherry-pick, plate reader, dose response; shares compounds with Vc quorum ag-1; V. cholerae BH1578 lux reporter, luminescence, 6 h; activation, % at 50 µM; 620 tested, under 10 active; call rule not given here
HeLa tox: HeLa cell cytotoxicity, dose response, cytotoxicity control, 24 h, dry powder; shares compounds with Vc quorum ag-1; HeLa viability, CellTiter-Glo ATP luminescence; activity change, negative = cytotoxicity, % at 35 µM; 25 tested, under 10 active; AID 624140, 2012;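 active = signal drop with fitted half-maximal concentration at or below twice the highest valid dose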
PrPC confirm: confirmation of inhibitors of cell surface human prion protein, confirmation, cell-based, TR-FRET | shares compounds with PrPC surface inh | cell surface PrPC level | inhibition, % at 13.8 µM | actives 65% (n = 1,500); in the data active = inhibition above about 25%
LD9 cytotox: cytotoxicity in LD9 cells, cytotoxicity control for cell surface PrPc inhibitor project, cell-based, luminescence, high throughput; luminescence viability; AID 743201, 2013; actives 29% (n = 1,500); shares compounds with PrPC surface inh; inhibition, % at 13.8 µM; in the data active = inhibition above about 9.5%
Starred values were filed as active, the others as inactive; i = inactive; ? = inconclusive; nt = no result shown. A selection: hits, their analogues and other compounds. The true share with any hit is near 1.4%.

SMILES	PrPC surface inh	PrP 5UTR inh	SSB-PriA inh	FadD28 binding	Vc quorum ag-1	Vc quorum ag-2	others
Cc1ccc(C)n1-c1sc2c(c1C#N)CCC(C)C2 (stereo unspecified)	0.9	-48.7	-10.5	-3.0	14.3	1.7
O=C(Cc1ccc(NC(=O)C2CCCC2)cc1)NCc1cccs1	nt	nt	-9.0	nt	nt	nt
CN(C(=O)CSc1cc(C(=O)c2nccn2C)c2ccccc2n1)c1ccccc1	88.5*	1.5	4.8	-1.1	-3.6	nt	PrPC confirm=73.9*;LD9 cytotox=8.0
CN(C)S(=O)(=O)N1CCc2nc(NC(=O)NCc3cccs3)sc2C1	nt	nt	-2.0	nt	nt	nt
Cc1cc(COc2ccccc2O)on1	6.5	-12.1	-9.0	0.4	12.5	201.3
CNc1c2cccc(C)c2nc2c(C(=O)NCCN(C)C)cccc12	29.4*	96.3*	-8.1	-0.8	i	nt	PrP UTR cherry=95.6*;PrPC confirm=61.8*;LD9 cytotox=59.1*
N#CC(C#N)=C1NC(N)=C(C#N)C(c2ccccc2)=C1C#N	73.7*	-20.0	nt	?	i	nt	PrPC confirm=102.6*;LD9 cytotox=-10.1
Cc1cccc(C(=O)N2CCC(c3nc(-c4ccc(S(=O)(=O)N5CCOCC5)cc4)no3)CC2)c1	4.7	-60.2	-5.5	-1.9	i	nt
Nc1nnc(SCc2nc3scc(-c4ccccc4)c3c(=O)[nH]2)s1	26.1*	-16.0	-12.6	-0.9	i	nt	PrPC confirm=53.5*;LD9 cytotox=2.9
Cc1ccc(C(C)C)c(OCc2ccc(C(=O)N/N=C/c3cccc(O)c3O)cc2)c1	42.7*	61.9*	nt	-0.3	-0.1	nt	PrP UTR cherry=65.5*;PrPC confirm=28.6*;LD9 cytotox=19.5*
CN1CCc2c(sc(NC(=O)c3ccc([N+](=O)[O-])o3)c2C(N)=O)C1	44.4*	91.1*	9.8	0.3	0.2	nt	PrP UTR cherry=96.7*;PrPC confirm=42.4*;LD9 cytotox=60.8*
O=c1c2cn[nH]c2[nH]c(=S)n1-c1ccccc1	-2.9	-7.5	-2.2	-2.5	i	nt
COc1ccc(OC)c(CC(=O)Nc2ccc3c(c2)c(=O)n(C)n3Cc2cccc(C(F)(F)F)c2)c1	82.0*	nt	nt	-1.0	-0.3	nt	PrPC confirm=29.1*;LD9 cytotox=3.7
COC(=O)c1[nH]c2ccc(C)cc2c1NC(=O)Nc1ccc(OC)cc1	-9.6	-18.7	-6.5	-3.0	17.9*	2.4
O=C(NCC1CCCO1)C1CCN(C(=O)c2ccc(Cl)cc2)CC1 (stereo unspecified)	1.2	-11.5	-8.4	0.2	16.7*	0.2
Cc1ccc(S(=O)(=O)NCc2cccnc2)cc1C(=O)NC1CCCCC1	-4.5	-14.4	-6.0	-0.3	14.3	0.2
CC(C)CCOc1cccc(OCC(=O)N(C)C2CCS(=O)(=O)C2)c1 (stereo unspecified)	-7.8	-0.5	-20.2	-1.6	6.6	2.1
COC(=O)C1CCN(C(=O)CN(C)Cc2ccc(C(C)(C)C)cc2)CC1	5.3	-10.9	3.2	-0.3	40.9*	11.2
O=C(COC(=O)[C@H](Cc1c[nH]c2ccccc12)NC(=O)c1ccc(Cl)cc1)Nc1ccc2c(c1)OCO2	-1.7	-24.6	26.2	-5.1	1.8	-0.1
O=C1N(c2ccccc2)C[C@@H]2C[C@@H](c3cc4ccccc4o3)N3CCC[C@@]123	39.7*	58.7*	-8.0	-1.8	i	nt	PrP UTR cherry=73.6*;PrPC confirm=54.2*;LD9 cytotox=25.2*
CCc1ccc(Nc2n[n+](-c3ccccc3)c(-c3ccc(N(CC)CC)cc3)s2)cc1	14.5	-16.3	-5.2	-10.6	-0.8	nt
CC(=O)Nc1nonc1NC(C)=O	2.5	-36.1	-12.4	-1.5	25.8*	0.6
CCCCCCCC/C=C\CCCCCCCC(=O)NCCc1ccc(O)c(O)c1	82.9*	-2.7	20.0	-0.9	i	nt	PrPC confirm=44.2*;LD9 cytotox=64.6*
COc1ccccc1NC(=O)N1CCC(CNC(=O)Cc2c(F)cccc2Cl)CC1	nt	nt	-2.0	nt	nt	nt
C#CCOCCOCCOCCNc1nc(N2CCN(C(=O)[C@H](Cc3cc4ccccc4[nH]3)n3cc([C@@H](N)Cc4ccc(O)cc4)nn3)CC2)nc(N2CCN(C(=O)[C@H](Cc3cc4ccccc4[nH]3)n3cc([C@@H](N)CC(C)C)nn3)CC2)n1	nt	-1.5	22.3	nt	nt	nt
SMILES	PrPC surface inh	PrP 5UTR inh	SSB-PriA inh	FadD28 binding	Vc quorum ag-1	Vc quorum ag-2	others
Cc1cccc(NC(=O)CS(=O)(=O)c2cn(C)c3ccccc23)c1C	0.1	18.5	-6.0	0.2	16.7*	0.3
O=C(Nc1nc2c(s1)CCCC2)c1ccc(N2CCC(Cc3ccccc3)CC2)nn1	nt	nt	-16.0	nt	nt	nt
CC1CC(C)(O)CC(C(O)CC2CC(=O)NC(=O)C2)C1=O (stereo unspecified)	82.6*	63.9*	-7.0	-0.2	i	nt	PrP UTR cherry=61.4*;PrPC confirm=97.2*;LD9 cytotox=36.3*
Cc1cc(Br)cc2cccnc12	nt	nt	34.0	nt	nt	nt
O=C(Cc1ccc(-c2ccccc2)cc1)NC1CCCC1	0.1	-28.9	-19.4	-4.0	nt	nt	HeLa tox=-13.9
CC(=O)Nc1ccc(NC(=S)NC(=O)C2CCCC2)cc1	-5.1	-41.6	-10.0	-3.5	i	nt
O=C(c1ccccc1)N1CCC(c2nc(-c3ccc(S(=O)(=O)N4CCOCC4)cc3)no2)CC1	6.1	-55.5	-1.5	1.9	6.6	0.7
CCN(CC)c1ccc2cc(-c3nc4ccccc4n3C)c(=O)oc2c1	0.6	-17.0	-12.4	-2.1	-0.9	nt
CS(=O)(=O)NC1CCN(c2ccccn2)C1 (stereo unspecified)	nt	nt	-5.0	nt	nt	nt
CCOC(=O)CCC(=O)Nc1ccc(S(=O)(=O)N2CCOCC2)cc1	nt	nt	-15.0	nt	nt	nt
c1ccc(-c2ccc(CN3Cc4ccccc4-n4nncc4C3)cc2)cc1	8.0	nt	nt	-4.5	249.0*	397.4
O=C(CSCc1ccccc1)NCCn1ccnc1-c1ccccn1	nt	nt	18.9	nt	nt	nt
Cc1cc(CN(C)C(=O)c2cc(COc3ccc4ncccc4c3)on2)on1	16.9	-9.3	-18.7	-4.4	0.6	nt
CSc1ccccc1CN1CCC(CNC(=O)Nc2cccc(C)c2)CC1	nt	nt	5.0	nt	nt	nt
CC(C)(O)/C=C/C(=O)C(C)(O)C1C(O)CC2(C)C3CC=C4C(C=C(O)C(=O)C4(C)C)C3(C)C(=O)CC12C (stereo unspecified)	34.5*	70.0*	-9.9	-2.8	i	nt	PrP UTR cherry=90.4*;PrPC confirm=32.7*;LD9 cytotox=13.5*
CCOC(=O)c1nn(-c2cccc(C)c2)c(=O)c2c(NC(=O)Cc3c[nH]c4ccccc34)scc12	nt	nt	-9.0	nt	nt	nt
COc1ccc(CCNC(=O)c2nnn(-c3ccc4c(c3)OCCO4)c2N)cc1OC	0.2	41.9	-0.7	-3.0	7.6*	1.3
